M1 antagonist: antagonists of rat M1 muscarinic receptor; B-score at 10 µM; 64,000 tested, 3.4% active; CHO-M1 cells, Fluo-4 calcium, ACh EC80 antagonist mode; hits give low values; Muscarinic acetylcholine receptor M1 (Rattus norvegicus), P08482;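 active means calcium fluorescence response, raw or row-and-column corrected B-score, differing from the plate sample mean either way at a set confidence level, mostly lower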
WNV protease inh: inhibitors of WNV NS2B-NS3 protease, primary screen, biochemical, fluorogenic substrate; Genome polyprotein (West Nile virus), P06935; fluorogenic substrate Ex360/Em465; hits give low values; z-score (no concentration beside the values); 65,000 tested, 0.18% active; in the data active means z-score below about -3
D1 mod: D1 CRE-luciferase signal change, two-sided – cell-based, HEK293 D1, dopamine EC30, D1 allosteric modulator project, primary screen. B-score at 10 µM. dopamine EC30 potentiation; actives deviate in either direction. 58,000 tested, 5.9% active;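 active means luminescence count or its row- and column-corrected plate score outside the 99.7% band of the plate's sample wells, on either side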
Htt clearance: clearance of mutant huntingtin inclusions, primary screen, imaging, HeLa Exon1htt(103Q)mCFP, confocal imaging. aggregate imaging; zero = plate's median compound well. 47,000 tested, 0.42% active. inhibition, % at 1.5 µM;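 active means inhibition of aggregate fluorescence above about 70%, also judged a hit by eye on the cell image, limit read from the data, passing the limit was not always enough; inconclusive means no rule stated for this call; inactive means not judged a hit on image review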;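 further: cells exposed to compound for three days before fixation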
M1 ag: M1 muscarinic receptor agonists, primary screen, CHO-M1 cells, Fluo-4 calcium, agonist mode | Fluo-4 calcium fluorescence; hits give high values | B-score at 10 µM | 64,000 tested, 3% active;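 active means fluorescence rise, raw or as B-score row- and column-corrected plate score, outside the 99.7% band of its plate's samples, either direction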
M1 ag confirm: rat M1 muscarinic receptor agonists, confirmation, CHO-M1 cells, Fluo-4 calcium, duplicate retest. shares compounds with M1 ag. Fluo-4 calcium fluorescence, agonist mode; actives lie on both sides. fluorescence change (max-min) at 10 µM. 1,700 tested, 19% active. AID 1488, 2009;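 active means fluorescence change differs from the solvent-only DMSO control mean at a set confidence level in both duplicate runs; inconclusive means differs from solvent-only control mean in just one of two runs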;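 further: an EC20 dose of acetylcholine follows compound addition during the same imaging run; raw fluorescence intensity difference in instrument units with no normalization to controls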
M4 ag counter: agonist activity at rat M4 receptor, confirmation, counter-screen for M1 allosteric modulator project, cell-based, agonist mode | shares compounds with M1 ag | 1,700 tested, 9% active | AID 1741, 2009 | CHO M4/Gqi5 cells, Fluo-4 calcium fluorescence; actives lie on both sides | fluorescence change (max-min) at 10 µM;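 active means fluorescence change differing from the plate's solvent-only control wells at 99.7% confidence in both duplicates, whether higher or lower; inconclusive means differs from solvent controls in only one of two duplicates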
Target sequence (P08485 whole entry, looked up): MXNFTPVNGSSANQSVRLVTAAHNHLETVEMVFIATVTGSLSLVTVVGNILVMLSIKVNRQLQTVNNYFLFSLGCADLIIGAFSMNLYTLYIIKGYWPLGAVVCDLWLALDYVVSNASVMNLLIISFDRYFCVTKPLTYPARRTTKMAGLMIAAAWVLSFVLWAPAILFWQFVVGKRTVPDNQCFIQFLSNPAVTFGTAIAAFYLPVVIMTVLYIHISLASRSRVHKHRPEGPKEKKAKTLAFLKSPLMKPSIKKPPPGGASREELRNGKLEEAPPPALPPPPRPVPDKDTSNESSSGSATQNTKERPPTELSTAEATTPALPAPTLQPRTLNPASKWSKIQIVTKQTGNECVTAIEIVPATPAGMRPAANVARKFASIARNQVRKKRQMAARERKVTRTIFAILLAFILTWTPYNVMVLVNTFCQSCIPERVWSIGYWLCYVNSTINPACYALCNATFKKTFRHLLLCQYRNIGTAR
* hit, by the source's call; ? = inconclusive; · = no result given. This is a sample that favours compounds with a hit; in the whole collection about 8.9% have one here.

SMILES	M1 antagonist	WNV protease inh	D1 mod	Htt clearance	M1 ag	M1 ag confirm	M4 ag counter
Nc1nnc(N2CCc3ccccc32)s1	0.338	-1.42	0.291	·	3.37*	?	-71.9*
COc1ccc(C)cc1-n1nnnc1SCc1cc(=O)n2cc(C)ccc2n1	-1.88	-0.99	·	·	5.22*	-18.1	-35
CCN=C(Nc1cccc(F)c1)SC1CC(=O)N(c2ccc(OC)cc2)C1=O (stereo not given)	-2.21	-0.7	·	29.4	4.84*	-13.9	-28.1
CCN1C(=O)c2cccc3c(S(=O)(=O)Nc4ccc(OC)cc4OC)ccc1c23	-1.31	-0.9	-0.997	-36.6	5.33*	-17	-17.8
CCOC(=O)C1CCN(c2nc3ccccc3nc2C(C#N)C(=O)OCCOC)CC1 (stereo not given)	-0.0269	0.37	0.379	·	6.21*	0	-9.62
Cc1ccc(S(=O)(=O)Cc2ccc(C(=O)N3CCCCCC3)o2)cc1	-0.658	2.06	0.0217	·	-1.17	·	·
Cc1ccc(C(C)C)c(OCCNc2nc3c(c(=O)n(C)c(=O)n3C)n2C)c1	-0.0149	0.69	-1.31	·	0.978	·	·
COc1ccc(OC)c(CN2CCN(C(=O)c3cccs3)CC2)c1	-0.404	-0.46	0.589	25.8	15.5*	-19.4	?
CCOc1ccc2oc(-c3ccccc3)c(C(=O)N3CCN(CCO)CC3)c2c1	-0.622	0.03	1.04	-4.2	4.17*	-9.46	?
O=C(CSc1nnnn1C1CCCC1)NCc1ccccc1	·	·	·	-99.9	·	·	·
Cn1cnnc1SCc1nc(N)nc(Nc2ccccc2)n1	·	·	·	14.2	·	·	·
O=C(OCCNC(=O)c1ccc2ccccc2n1)c1cccnc1	0.1	-0.16	·	·	3.22*	?	-48.1
CCOC(=O)CCC(=O)NCc1ccc2[nH]c(C)cc2c1	0.83	-1.58	·	36.0	-0.25	·	·
CCN(C(=O)COc1cc(=O)n(CC)c2ccccc12)c1cc(Cl)ccc1OC	-0.23	-1.13	-0.394	-21.0	7.85*	?	-43.8
N#CCSc1nc2cc(C(=O)N3CCCC3)ccc2c(=O)n1Cc1ccccc1	-0.0801	-0.6	·	·	0.673	·	·
Nc1c(C(=O)NCC2CCCO2)c2nc3ccccc3nc2n1-c1ccccc1 (stereo not given)	-2.72	3.16	-1.61	2.7	11.4*	?	-69.8
CN1CCC(NC(=O)c2cccs2)CC1	-0.054	-0.29	-1.43	55.9	6.57*	-17	?
N#Cc1c(NC(=O)CSc2nc(N)cc(=O)[nH]2)sc2c1CCCCCC2	-0.122	0.02	-0.558	·	-0.00357	·	·
CCOC(=O)c1c(NC(=O)CSc2nnc(Cc3ccccc3)o2)sc(C)c1C	·	·	·	1.5	·	·	·
CC(C)(C)NC1=CC(=O)OC12CCCCC2	0.707	-0.78	-0.0249	·	-0.279	·	·
Nc1c(C(=O)c2ccccc2)oc2ccc(Br)cc12	0.628	-0.05	0.226	·	-2.22*	?	-36.3
O=C(Nc1ccc(S(=O)(=O)N2CCOCC2)cc1)C1COc2ccccc2O1 (stereo not given)	-0.852	-0.39	0.192	54.4	8.72*	?	-66.2*
O=C(c1cccs1)N(Cc1ccco1)c1nc(-c2ccc(F)cc2)cs1	·	·	·	-24.0	·	·	·
CN1C(=O)CSc2ccc(NC(=O)N3CCc4ccccc43)cc21	-0.665	-0.58	-0.655	-77.8	2.82*	-23.7	-47.6
CCC(=O)c1ccc(OCC(=O)Nc2nn3cnnc3s2)cc1	-0.0425	-0.79	-0.0477	-27.7	0.599	·	·
SMILES	M1 antagonist	WNV protease inh	D1 mod	Htt clearance	M1 ag	M1 ag confirm	M4 ag counter
COc1ccccc1CC1(C)NC(=O)N(CC(=O)Nc2cc(C)on2)C1=O (stereo not given)	0.0527	-0.8	-1.27	·	-0.173	·	·
CCn1c(COc2ccccc2C)nnc1SCC(=O)CC(=O)Nc1ccccc1	2.7*	1.31	-0.978	-22.4	3.26*	?	-54.2
Cc1nc2ccccc2c(=O)n1NCc1cc(Br)cs1	-0.195	-0.47	·	·	4.45*	-5.19	-12.9
Cc1c(C(=O)NCCC2=CCCCC2)oc2ccc(S(=O)(=O)N3CCC4(CC3)OCCO4)cc12	-1.41	-0.33	·	·	9.04*	-17	?
CCN(CC)CCN1C(=O)C(=O)/C(=C(/O)c2ccncc2)C1c1ccccc1F (stereo not given)	0.0468	-0.84	-0.136	18.1	35*	-11.4	?
CSc1ccccc1NC(=O)COc1ccc(S(=O)(=O)N2CCCC2)cc1	·	-0.59	1.34	23.3	·	·	·
CCNc1cccc2c1C(=O)N(C)C2=O	-0.688	0.37	0.464	·	179*	928*	935*
CCOC(=O)C1CCCN(C(=O)CN2CCN(Cc3ccc(Cl)cc3)C2=O)C1 (stereo not given)	-0.439	1.07	0.0838	·	22.8*	202*	-50.6
Cc1nc2ccccc2c(=O)n1NC(=O)Cc1ccccc1	·	·	·	-30.1	·	·	·
C=CCNc1nc(N(c2ccccc2)c2ccccc2)nc(-n2ccnc2)n1	-0.134	0.29	1.39	56.0	0.59	·	·
Cc1ccccc1-c1nc2cc(N)ccc2o1	-0.0696	-1.56	-1.31	29.7	-0.0626	·	·
CCc1nc2ccccc2n1CC(=O)N1CCN(S(=O)(=O)c2cccc(C(F)(F)F)c2)CC1	0.438	1.43	-0.373	·	4.63*	-2.88	-7.96
CNC(=O)c1ccc(-c2sc3nc(N4CCOCC4)c4c(c3c2N)CCCC4)o1	-1.12	0.38	-1.09	28.3	5.83*	-3.73	-68.9*
N=c1sccn1CC(=O)Nc1ccccc1-c1ccccc1	-1.24	1.32	0.0396	·	0.811	·	·
Cc1ccc(Cn2nnc(C(=O)Nc3cccc(C)c3C)c2N)cc1	0.0142	-1.01	-0.0246	·	7.51*	4.21	-61.8
CCOC(=O)c1cc2sccc2n1CC(=O)N1CCN(C(=O)c2ccco2)CC1	-0.0434	-1.44	-0.272	16.9	0.494	·	·
O=S(=O)(Nc1cnc2ccccc2c1)N1CCCCCC1	-1.62	1.28	0.352	·	-2.53*	-12.7	-16.6
COCCNC(=O)c1ccccc1NC(=O)C1COc2ccccc2O1 (stereo not given)	-0.286	0.00472	2.15	·	5.65*	-29.4*	-120*
CCOc1cc(C2C(C#N)=C(N)Oc3n[nH]c(C)c32)ccc1OCCN1CCOCC1 (stereo not given)	0.88	-0.87	-0.866	63.2	0.469	·	·
COc1cc(-c2nnc(SCC#CCO)o2)cc(OC)c1OC	0.726	-0.13	1.57	-101.5	5.84*	-5.98	-12.5
Cc1nc2ccccc2c(=O)n1/N=C/c1cn(-c2ccccc2)nc1-c1cccs1	-0.318	-0.81	-1.63	·	3.52*	?	-54.6

Compound activity from PubChem.
